Here are results for 8 molecules from PubChem BioAssay (NCI).

Test systems include NCI-H23 lung; NCI-H226 lung; NCI-H322M lung; HOP-62 NSCLC; NCI-H460 lung; HOP-92 NSCLC; NCI-H522 lung; A549/ATCC NSCLC; 786-0 renal; COLO 205 colon; DU-145 prostate; K-562 leukemia; MALME-3M melanoma; MDA-MB-231 breast; RXF 393 renal; SF-268 CNS; SF-295 CNS; SF-539 CNS; UACC-257 melanoma; M14 melanoma.
Common to all, as to test: NCI-60 one-dose screen, 48 h (100 = growth as untreated, 0 = no growth, -100 = all killed)
Holding throughout (conditions): 10 µM unless noted

The structures appear in SMILES notation. This is part of a sample that, as a whole, favours compounds with a hit. Of some 83,000 tested, about 20% had one in any assay.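 Treatment: one concentration, 48 hours, 96-well format. Scoring: percent growth, with anything below 10 considered active.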 Values without a mark were called inactive. Activity calls are given as the source filed them.

As to `O=C1Nc2ccccc2/C1=C\c1ccccc1O`, the growth with NCI-H23 lung is 82.6%; in the assay on NCI-H226 lung, 93.2%; in the assay with NCI-H322M lung it was 80.5%; in the assay with HOP-62 NSCLC, 87.9%; in the assay with NCI-H460 lung, 98.7%; in the assay with HOP-92 NSCLC it was 46.6%. Besides, the growth in the assay with NCI-H522 lung is 61.6%; with A549/ATCC NSCLC, 114%; in the assay on 786-0 renal it was 98.8%; in the assay on COLO 205 colon, 124%; in the assay on DU-145 prostate, 88.6%; with K-562 leukemia, 73.1%. Moreover, the growth is 78% in the assay on MALME-3M melanoma; 83.6% in the assay with MDA-MB-231 breast; 106% with RXF 393 renal; 89.7% with SF-268 CNS; 96.6% with SF-295 CNS; 88.7% in the assay with SF-539 CNS. Moreover, the values for the growth with UACC-257 melanoma and in the assay with M14 melanoma were 94% and 85.6%, respectively.

As to `CCCCCCCCCCCCSC1=C(Cl)C(=O)C(OC)=C(OC)C1=O`, the growth is 43.7% with NCI-H23 lung; 74.6% in the assay on NCI-H226 lung; 75.8% with NCI-H322M lung; 75.2% in the assay with HOP-62 NSCLC; 18.2% in the assay on NCI-H460 lung; 57.9% in the assay on HOP-92 NSCLC. Besides, the growth in the assay on NCI-H522 lung is -63.3% (active); in the assay on A549/ATCC NSCLC it was 29.4%; with 786-0 renal, 65.6%; in the assay with COLO 205 colon it was 55.4%; in the assay with DU-145 prostate it was 60.2%; in the assay on K-562 leukemia it was 28.2%. In addition, the growth in the assay with MALME-3M melanoma was 12.5%; with MDA-MB-231 breast it was 55.5%; in the assay with RXF 393 renal, 34.1%; in the assay on SF-268 CNS, 46.1%; with SF-295 CNS it was 38.3%; in the assay on SF-539 CNS, 41.5%. Besides, the growth is 26.8% in the assay on UACC-257 melanoma and 64.1% in the assay on M14 melanoma.

`NC(=O)OCCO`: the growth with NCI-H23 lung is 99.3%; with NCI-H226 lung, 99.5%; with NCI-H322M lung it was 97%; in the assay with HOP-62 NSCLC it was 105%; with NCI-H460 lung, 110%; in the assay on HOP-92 NSCLC, 102%. For the same molecule, the growth in the assay on NCI-H522 lung was 96.1%; in the assay with A549/ATCC NSCLC, 99.7%; in the assay on 786-0 renal, 95%; with COLO 205 colon, 113%; with DU-145 prostate it was 104%; with K-562 leukemia it was 82.9%. Moreover, the growth with MALME-3M melanoma is 84.7%; in the assay with MDA-MB-231 breast, 109%; with RXF 393 renal it was 110%; in the assay on SF-268 CNS it was 97.7%; in the assay on SF-295 CNS it was 106%; in the assay with SF-539 CNS, 108%. The values for the growth in the assay with UACC-257 melanoma and in the assay on M14 melanoma were 95.6% and 94.6%, respectively.

On to `Cc1nc(O)cc(=O)[nH]1`, for which the growth with NCI-H23 lung was 108%; with NCI-H226 lung, 111%; in the assay with NCI-H322M lung it was 99.3%; in the assay on HOP-62 NSCLC, 112%; in the assay on NCI-H460 lung, 104%; in the assay with HOP-92 NSCLC, 76.3%. The growth is 103% in the assay on NCI-H522 lung; 109% with A549/ATCC NSCLC; 114% with 786-0 renal; 115% with COLO 205 colon; 113% with DU-145 prostate; 112% with K-562 leukemia. The growth is 106% with MALME-3M melanoma; 124% in the assay with MDA-MB-231 breast; 111% in the assay on RXF 393 renal; 105% in the assay on SF-268 CNS; 118% in the assay on SF-295 CNS; 114% in the assay on SF-539 CNS. Also, the growth in the assay on UACC-257 melanoma was 92.1%; in the assay on M14 melanoma it was 105%.

For `CC(=O)OC/C(C)=C\CC(C)COC(C)=O` (stereo not given), the growth with NCI-H23 lung is 112%; in the assay on NCI-H226 lung, 103%; in the assay with NCI-H322M lung, 102%; with HOP-62 NSCLC, 96.9%; with NCI-H460 lung, 102%; with HOP-92 NSCLC, 69.8%. Besides, the growth in the assay on NCI-H522 lung is 110%; with A549/ATCC NSCLC, 106%; with 786-0 renal, 96.7%; in the assay with COLO 205 colon, 104%; with DU-145 prostate, 114%; with K-562 leukemia, 103%. Moreover, the growth in the assay on MALME-3M melanoma was 102%; with MDA-MB-231 breast it was 99.7%; in the assay on RXF 393 renal, 97.1%; in the assay on SF-268 CNS, 109%; in the assay on SF-295 CNS, 94.6%; with SF-539 CNS, 116%. The results for the growth with UACC-257 melanoma and with M14 melanoma were 102% and 96.4%, respectively.

Consider `CCCCCC(=O)OCCC1CCCCC1`, for which the growth was 96.2% with NCI-H23 lung; 101% in the assay with NCI-H226 lung; 99.9% in the assay on NCI-H322M lung; 98.6% with HOP-62 NSCLC; 105% in the assay with NCI-H460 lung; 70% in the assay on HOP-92 NSCLC. Also, the growth in the assay with NCI-H522 lung is 95%; in the assay with A549/ATCC NSCLC, 98.4%; with 786-0 renal, 106%; in the assay with COLO 205 colon, 101%; with DU-145 prostate, 98.2%; in the assay with K-562 leukemia, 107%. Besides, the growth in the assay on MALME-3M melanoma is 84.1%; with MDA-MB-231 breast, 114%; with RXF 393 renal, 104%; in the assay with SF-268 CNS, 93%; with SF-295 CNS, 108%; in the assay with SF-539 CNS, 97.8%. Besides, the growth was 95.9% in the assay with UACC-257 melanoma and 94% with M14 melanoma.

`CCN(CC)c1ccc2nc3ccc(N=Nc4ccc(N(C)C)cc4)cc3[n+](-c3ccccc3)c2c1`: the growth is -64.9% (active) in the assay on NCI-H23 lung; -36.9% (active) in the assay with NCI-H226 lung; 25.2% in the assay on NCI-H322M lung; -87.9% (active) with HOP-62 NSCLC; -66.4% (active) in the assay on NCI-H460 lung; -14.6% (active) with HOP-92 NSCLC. The growth in the assay on NCI-H522 lung is -44.9% (active); in the assay with A549/ATCC NSCLC, 3.32% (active); in the assay on 786-0 renal, -56.8% (active); in the assay on COLO 205 colon, -89.9% (active); in the assay with DU-145 prostate, -98% (active); with K-562 leukemia it was -4.96% (active). Besides, the growth in the assay with MALME-3M melanoma is -54.1% (active); with MDA-MB-231 breast it was -46.4% (active); in the assay with RXF 393 renal, -87.8% (active); in the assay on SF-268 CNS, 9.77% (active); in the assay on SF-295 CNS, -82.2% (active); in the assay on SF-539 CNS it was -69.2% (active). Further, the growth was -52.5% (active) in the assay on UACC-257 melanoma and -75% (active) in the assay with M14 melanoma.

Consider `c1ccc(Nc2ccccn2)nc1`, for which the growth in the assay with NCI-H23 lung was 95.9%; with NCI-H226 lung, 89%; in the assay with NCI-H322M lung, 100%; in the assay with HOP-62 NSCLC, 95.9%; with NCI-H460 lung it was 96.5%; in the assay with HOP-92 NSCLC, 95.8%. Besides, the growth in the assay with NCI-H522 lung was 88.2%; in the assay with A549/ATCC NSCLC it was 109%; in the assay with 786-0 renal, 97.6%; with COLO 205 colon, 104%; with DU-145 prostate, 120%; in the assay on K-562 leukemia, 90.5%. For the same molecule, the growth in the assay with MALME-3M melanoma is 83.4%; in the assay with MDA-MB-231 breast, 97.1%; in the assay with RXF 393 renal it was 97.9%; in the assay with SF-268 CNS, 102%; with SF-295 CNS, 99.3%; with SF-539 CNS it was 94.6%. The growth is 95.3% in the assay with UACC-257 melanoma and 99.9% with M14 melanoma.
